# Assay outcomes (PubChem)
# Pf growth 96h: Primary qHTS for delayed death inhibitors of the malarial parasite plastid, 96 hour incubation; P. falciparum luciferase reporter growth, 96 h; Potency, µM (highest dose often 28.7 µM), usual class: inhibitors; 320,000 tested, 6.9% active; AID 504834, 2011
#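 Erythrocytes infected with luciferase-expressing P. falciparum were dispensed at 2% hematocrit and 0.05% parasitemia (final), then incubated with compounds 96 hours at 37 C in 5% CO2. Luminescence after detection reagent addition reported growth.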
# AMA1 RON2 block: qHTS for Inhibitors of AMA1-RON; Towards Development of Antimalarial Drug Lead: Primary Screen; Potency, µM (top dose mostly 58.2 µM), hits mostly inhibitors; AID 720542, 2013; 360,000 tested, 0.2% active; Plasmodium falciparum AMA1 (3D7) - RON2 peptide interaction; AlphaScreen AMA1-biotinylated RON2 peptide binding; also: nearly all actives have a fitted effect of over 45% in size
#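 AMA1 (3D7) with his tag at 25 nM final met compounds first, then biotinylated RON2 peptide at 25 nM; detection used donor plus acceptor beads, 10 µg/mL apiece, read by AlphaScreen after 30 min at room temperature.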
# NS1 function inh: qHTS Assay for Inhibitors of Influenza NS1 Protein Function. AID 2326, 2010. Potency, µM (doses to about 46.1 µM). 270,000 tested, 0.4% active; calls by dose curve; also: actives are rising curves; nearly all actives have a fitted effect of over 50% in size
#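 Compounds were scored for reversing the slow growth caused by influenza A NS1 in S. cerevisiae, measured by optical density at 600 nm. Assay medium contained 2% galactose at pH 6.0; NS1-free yeast of the same strain were the positive control.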
# Pf growth 48h: Primary qHTS for delayed death inhibitors of the malarial parasite plastid, 48 hour incubation; P. falciparum luciferase growth in erythrocytes, 48 h; Potency, µM (series often up to 28.7 µM), usual class: inhibitors; 310,000 tested, 5.9% active
#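 First compound was added to culture medium, then infected red cells at 0.1% parasitemia and 2% hematocrit (final). After incubation at 37 C under 5% CO2, luciferase detection reagent was dispensed and light output recorded.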
# Sm TGR inh: qHTS Assay for the Inhibitors of Schistosoma Mansoni Peroxiredoxins | Schistosoma mansoni thioredoxin glutathione reductase (TGR), Q962Y6 | purified TGR, DTNB reduction, TNB absorbance 405 nm | Potency, µM (series often up to 114 µM), actives largely listed as inhibitors | 360,000 tested, 3% active | AID 485364, 2010; also: nearly all actives have a fitted effect of over 60% in size
#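 First, TGR (20 nM dispensed) and NADPH were mixed with compound. Second, a 15 min room-temperature incubation followed. Third, further NADPH and then DTNB were added to start the reaction. Finally, TNB absorbance was monitored kinetically.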
# A number is an active result; - = inactive; ? = inconclusive; . = not tested or not shown; [ ] = remark or other dose. Compounds with a hit are over-represented: about 11% of the library has one in this group of screens. Unless noted, calls follow the shape of the dose curve; as a rule, active = well fitted curve in the direction sought with a large enough effect; inconclusive = small, poorly fitted or top-dose-only effect, or another doubt; inactive = no such curve, though single readings can be large; an effect the other way counts as inactive or inconclusive.
SMILES,Pf growth 96h,AMA1 RON2 block,NS1 function inh,Pf growth 48h,Sm TGR inh
COC(=O)C1=CN(c2ccc(F)cc2)C=C(C(=O)OC)C1c1cccc([N+](=O)[O-])c1,-,-,-,-[0.00184 µM],-
CNC(=O)c1c(NC(=O)c2ccc(S(=O)(=O)N3CCCC3)cc2)sc2c1CCN(C(C)C)C2,?,.,?,2.6µM,-
CCc1cccc(NC(=O)CSc2nc3ccccc3nc2N2CCCCC2)c1,.,.,.,.,-
Cc1ccccc1NC(=O)c1ccc2c(c1)N(C)CCS2,13µM,-,-,-,-
COc1ccc(C2C=C(c3ccc(C)cc3)Nc3c(C(=O)Nc4ccccc4)cnn32)cc1 (centres undefined),.,.,.,.,-
CCOC(=O)c1sc2ccccc2c1S(=O)(=O)Nc1cc(OC)ccc1OC,.,.,.,.,-
COc1cc(C(=O)NCc2ncccc2C)ccc1OC1CCN(C(C)=O)CC1,15µM,-,-,-,?
CCN(CC)Cc1c(O)ccc2occ(C(=O)c3ccccc3)c12,?,-,-,-,-
FC(F)(F)c1cccc(Oc2nc(-c3ccccc3)nnc2C(F)(F)F)c1,-,-,?,-,-
O=C(CSc1nc2c([nH]c3ccccc32)c(=O)n1-c1ccc(F)cc1)N1CCCc2ccccc21,.,.,.,.,-
O=C1c2c(Cl)c(Cl)c(Cl)c(Cl)c2C(=O)N1c1nccs1,.,-,.,.,.
Cc1ccc(CN2CCN(Cc3cnc(C)s3)CC2CCO)o1 (centres undefined),-,-,-,-,?
Cc1ccccc1NC(=S)NCc1ccc2c(c1)cc(C)n2C,-,-,?,-,-
N#Cc1ccc(CSc2nnc3[nH]c(=O)cc(N)n23)cc1,-,-,.,4.15µM,-
CCN1C(=O)/C(=C/c2ccc(C)o2)N(C)C1=S,-,?,-,-,28µM
COCCN1C(=O)N[C@@H](c2ccc(Br)cc2)C(C(=O)OC)=C1C,?,.,-,-,-
COc1ccc(-c2nc3c(c(SCC(=O)Nc4ccccc4F)n2)Cc2cc(C)ccc2O3)cc1,.,.,.,.,-
CCc1ccc(-c2nc(CN3CCC(C(=O)NCCc4ccc(Cl)cc4)CC3)c(C)o2)cc1,.,.,.,.,-
CN(C(=O)c1ccc(NC(=O)Cc2cccc(NC(=O)C3CCN(C(=O)c4ccccc4)CC3)c2)cc1)C1CCCC1,?,-,.,?,-
COc1cc(SC)ccc1C(=O)Nc1cccc(S(=O)(=O)NC2=NCCC2)c1,?,-,.,?,-
S=C(Nc1ccc(Cl)cc1)Nc1cccc2cnccc12,12µM,-,-,?,-
COc1cc(C2NC(=O)NC(C)=C2C(=O)OC2CCC(C)CC2)ccc1O (centres undefined),2.6µM,-,-,12µM,-
COc1ccc(-n2c(-c3ccc(Br)cc3)c[n+]3c2CCc2ccccc2-3)cc1,0.465µM,-,-,1.85µM,-
Cc1ccc2nc3c(cc(C(N)=S)c(=N)n3CCCOC(C)C)c(=O)n2c1,1.47µM,-,-,11.7µM,-
CCN1CCN(C(=O)CSc2nc3c(c(=O)n(C)c(=O)n3C)n2C)CC1,-,-,-,-,-
SMILES,Pf growth 96h,AMA1 RON2 block,NS1 function inh,Pf growth 48h,Sm TGR inh
N=c1c(S(=O)(=O)c2ccc(Cl)cc2)cc2c(=O)n3ccccc3nc2n1CCN1CCOCC1,-,-,-,?,45µM
Cc1ccccc1-c1nnc(NC(=O)c2ccc(N3C(=O)CCC3=O)cc2)s1,9.3µM,-,-,-,-
Cn1c(SCC(=O)N2CCCc3ccccc32)nnc1-c1c[nH]c2ccccc12,-,-,-,13µM,-
CCCCN(C(=O)C1CC(=O)N(CCc2ccc(OC)c(OC)c2)C1)c1c(N)n(CCCC)c(=O)[nH]c1=O (centres undefined),-,-,.,?,-
CC(C)c1ccc(NC(=O)[C@H]2O[C@@H]3OC(C)(C)O[C@@H]3[C@H]3OC(C)(C)O[C@H]32)cc1,.,.,.,.,-
CCOC(=O)c1c(C)[nH]c(C=Nc2ccc(OC)cc2)c1O,15µM,-,-,-,-
COc1cccc(NC(=O)CN(C)C(=O)CSCC(=O)Nc2ccc(C)cc2)c1,-,-,.,-,-
O=C(CN1CCN(C(C(=O)Nc2cc(C(F)(F)F)ccc2Cl)c2ccccc2)CC1)NC1CC1 (centres undefined),.,-,.,.,.
COc1ccc(OC)c(-c2cc(C3CCN(c4ncccc4[N+](=O)[O-])CC3)[nH]n2)c1,9.3µM,?,-,8.3µM,-
O=C(CCCn1c(=O)c2cccn2c2ccccc21)NCCc1ccc(Cl)cc1,.,.,.,.,-
COC(=O)/C(=N/Nc1ccccc1)N1CCCc2ccccc21,10.4µM,-,-,-,-
CC(C)c1nn2c(=O)cc(COC(=O)c3cccs3)nc2s1,.,.,.,.,-
CCOC(=O)c1cnn(Cc2cccc(Cl)c2)c1C,?,-,.,13µM,-
CCc1cc(=O)oc2cc(C)cc(OCC(=O)NC(Cc3c[nH]c4ccc(O)cc34)C(=O)O)c12 (centres undefined),-,-,-,-,-
CC1CN(c2c3c(nc4ncnn24)CCCC3)CC(C)O1 (centres undefined),-[5.75 µM],-,-,-,-
COc1cc(C2c3c(c(C)c(C)oc3=O)Oc3c(C)c(C)oc(=O)c32)ccc1OS(=O)(=O)c1ccc(C)cc1,4.7µM,-,.,5.9µM,-
COC(=O)c1cccc(Nc2c3c(nc4ccccc24)CCC3)c1,-,-,-,12µM,-
CC1(C)C(C(=O)OCC(Cl)(Cl)Cl)N2C(=O)C(NC(=O)Cc3ccccc3)C2S1=O (centres undefined),-,-,-,-,-
Cc1cc(N2CCN(C(=O)c3ccco3)CC2)n2nc(C)c(-c3ccccc3)c2n1,-,-,-,12µM,-
CC(C)C[C@H](N)C(=O)O,.,.,-,.,.
CSc1nc2nc(C(F)(F)F)cc(-c3ccccc3)n2n1,2.94µM,-,-,.,-
Cc1ccccc1NC(=O)Cn1c(CCC(=O)O)ccc1-c1cccs1,-,-,-,-,39.8µM
COc1ccc(CN2CCN(C(=O)c3ccco3)CC2)cc1OCc1ccccc1,0.093µM,?,-,?,-
O=C(Nc1ccc(Br)cc1)C1C2C=CC3(O2)C1C(=O)N(CCN1CCOCC1)C3C(=O)NC1CCCCC1 (centres undefined),10µM,-,-,-,-
Cc1ccc(S(=O)(=O)N(CC(=O)Nc2ccccc2)C(=O)N2CCN(C)CC2)cc1,-,-,.,-,-
CCOC(=O)Nc1ccc2c(c1)N(C(=O)N1CCN(C)CC1)c1ccccc1CC2,-,-,-,12µM,-
Oc1cccc(Nc2nc(NCC3CCCO3)c3ccccc3n2)c1 (centres undefined),-,-,-,0.37µM,-
